In ChEMBL document CHEMBL3988442, “University of Dundee, Small-Polar-MMV Screening Library” (2021) one finds Percent Effect data, which are given here for 51 compounds.

For assay [1], the target named is T1, Aspartate--tRNA(Asp/Asn) ligase (Mycobacterium tuberculosis (strain ATCC 25618 / H37Rv)) (UniProt P9WFW3). Further: in the data most compounds retested in dose-response had high values.
T1 sequence (whole entry): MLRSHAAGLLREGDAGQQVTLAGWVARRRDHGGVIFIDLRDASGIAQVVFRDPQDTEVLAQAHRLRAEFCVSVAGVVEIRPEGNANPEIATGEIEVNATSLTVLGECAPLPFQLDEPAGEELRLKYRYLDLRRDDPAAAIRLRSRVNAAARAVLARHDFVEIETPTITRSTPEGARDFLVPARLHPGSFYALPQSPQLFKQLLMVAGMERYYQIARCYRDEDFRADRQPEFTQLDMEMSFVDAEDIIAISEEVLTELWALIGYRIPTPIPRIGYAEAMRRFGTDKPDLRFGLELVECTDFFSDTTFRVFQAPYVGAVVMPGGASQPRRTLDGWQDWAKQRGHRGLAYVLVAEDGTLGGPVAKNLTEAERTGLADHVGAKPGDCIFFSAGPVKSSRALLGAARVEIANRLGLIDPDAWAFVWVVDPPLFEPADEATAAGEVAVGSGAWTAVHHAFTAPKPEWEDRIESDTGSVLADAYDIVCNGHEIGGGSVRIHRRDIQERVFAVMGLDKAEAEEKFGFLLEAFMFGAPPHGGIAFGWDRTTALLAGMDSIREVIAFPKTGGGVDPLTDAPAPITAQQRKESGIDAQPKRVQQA
Description: Assay for Asp RNA synthetase-1 from Mycobacterium tuberculosis. The class given is functional. More on the design: scale not given: direction of the effect not stated beside the values. The note with it: 30 µM.

For assay [2], the target named is Shiga toxin 2 (Escherichia coli O157:H7) (UniProt P09385+P09386). Nature of the assay: E. coli 0.157:H7 Shiga Toxin SOP - stx2 screening assay. The note with it: 30 µM. More on the design: scale not given: direction of the effect not stated beside the values. The class given is functional.

For the compound `CCOCc1ncn2c1CN(C(=O)Nc1cccc(C)c1)CC2`, the Percent Effect in assay [1] is 1.59%; in assay [2] it was -12.7%.
`O=C(O)C1(Cc2ccccc2Cl)CCN(c2ncccc2F)CC1`: the Percent Effect was 2.22% in assay [1] and -10.7% in assay [2].
In the case of `O=C(Cc1ccccc1F)N1CCN(C(=O)c2cccc(F)c2)CC1`, the Percent Effect is 23.6% in assay [1] and -39.5% in assay [2].
As to `COCC(=O)N1CCN(Cc2coc(-c3cccc(F)c3)n2)CC1`, the values for the Percent Effect in assay [1] and in assay [2] were -1.18% and 16.9%, respectively.
The like results for `CN(C)[C@@H]1CCN(c2ncccn2)[C@H]1Cc1ccncc1` were, in that order, 0.268% and -22.4%.
Turning to `CC(NC(=O)N(C)Cc1ccc(Cl)s1)c1ccccn1` (configuration not stated), the Percent Effect is -2.02% in assay [1] and -6.3% in assay [2].
On to `c1ccc(-c2noc(CN3CCOC(Cn4cccn4)C3)n2)nc1` (configuration not stated), for which the Percent Effect in assay [1] is -2.01%; in assay [2] it was 11.3%.
`CC(NC(=O)c1cc(-c2cccc(Cl)c2)no1)C(=O)N1CCCC1` (configuration not stated): the Percent Effect in assay [1] is 0.15%; in assay [2] it was -14.8%.
In the case of `O=C(Cn1nc(-c2cccs2)ccc1=O)N1CCCCCC1`, the Percent Effect was 1.6% in assay [1] and -0.139% in assay [2].
In the case of `CCC1CN(C(=O)c2ccc(Cl)cc2O)CCN1C(C)C` (configuration not stated), the Percent Effect is -3.56% in assay [1] and 5.13% in assay [2].
For `COCCN(Cc1ccoc1)C(=O)c1c(F)cccc1Cl`, the Percent Effect in assay [1] is -3.31%; in assay [2], 5.86%.
Consider `O=C(Cc1cccc(F)c1)NCCNCc1cccc(O)c1`, for which the values for the Percent Effect in assay [1] and in assay [2] were 4.95% and -12.7%, respectively.
The like results for `CC(C)n1c(C2CCCN(Cc3ccnn3C)C2)nc2ccccc21` (configuration not stated) were, in that order, -2.04% and 1.29%.
Turning to `CC(C)c1nc(CCNC(=O)NCc2ccnc(N(C)C)c2)cs1`, the Percent Effect in assay [1] is -0.713%; in assay [2], -13.1%.
With `Cc1nc(N2CCN(C)CC2)ncc1C(=O)N1CCC(O)(CO)CC1`, the results for the Percent Effect in assay [1] and in assay [2] were 3.4% and 5.75%, respectively.
With `COCCNC(=O)[C@H]1CN(Cc2scnc2C)C[C@H]2OCC[C@@H]12`, the Percent Effect in assay [1] is -3.26%; in assay [2] it was 0.32%.
Consider `Cn1cc(-c2cnc(N3CCOCC3)nc2)cc1C(=O)N1CCOCC1`, for which the Percent Effect was -3.52% in assay [1] and -3.46% in assay [2].
The like results for `CN(C)C(C)(C)CNC(=O)C(C)(C)c1ccccc1F` were, in that order, -0.279% and 13.2%.
The corresponding values for `Cc1ccc(C(=O)N(C)Cc2cscn2)c(=O)[nH]1` are 0.749% and 8.36%.
`Cc1ccccc1CNc1nc(O)cc(C2CC(=O)N(C)C2)n1` (configuration not stated): the Percent Effect in assay [1] is -2.9%; in assay [2], 0.153%.
In the case of `Cc1nc(CN2CCCC(N(C)Cc3cscn3)C2)no1` (configuration not stated), the Percent Effect in assay [1] is 4.73%; in assay [2], -14.1%.
On to `Cc1cnn(CC2CCCN2Cc2coc(-c3cccs3)n2)c1` (configuration not stated), for which the Percent Effect in assay [1] is 1.41%; in assay [2], 4.89%.
The corresponding values for `CCc1nc(CC(=O)N2CCn3c(nnc3C(C)C)C2)cs1` are -0.367% and -14.7%.
With `Cc1cc(-c2cnc(NCc3cccnc3)nc2C(C)(C)C)on1`, the results for the Percent Effect in assay [1] and in assay [2] were 2.07% and 2.89%, respectively.
As to `Cc1cc(C(=O)N2CC[C@H](OCC3CC3)[C@@H]2Cc2cccnc2)no1`, the Percent Effect turned out to be 1.17% in assay [1] and 1.88% in assay [2].
As for `O=C1CCSCC(C(=O)N2CCN(C3CCCCC3)CC2)N1` (configuration not stated), the Percent Effect in assay [1] was -4.14%; in assay [2], -2.45%.
The corresponding values for `CS(=O)(=O)N1CCC(O)(Cn2c(C3CC3)nc3ccccc3c2=O)CC1` are 1.5% and 11.1%.
The corresponding values for `c1ccc(CN2CCCC2Cn2cncn2)nc1` (configuration not stated) are 3.85% and -7.85%.
As for `CC(C)c1nnc2n1CCN(C(=O)CN1Cc3ccccc3C1=O)C2`, the Percent Effect was -0.233% in assay [1] and -25.5% in assay [2].
As to `CSc1nccn1-c1cccc(C(=O)NCCCN2CCOCC2)c1`, the Percent Effect in assay [1] is -1.07%; in assay [2] it was 27.6%.
Turning to `CCNC(=O)[C@@H]1C[C@H](NC(=O)c2ccccc2C#N)CN1CCCSC`, the results for the Percent Effect in assay [1] and in assay [2] were -0.866% and 0.196%, respectively.
For the compound `CCNC(=O)CCc1c(C)nc2cc(O)nn2c1C`, the Percent Effect is 4.16% in assay [1] and -21.5% in assay [2].
The like results for `Cc1cc(C)c2nc(CN3CC[C@@H](O)C3)cc(O)c2c1` were, in that order, 3.16% and 7.54%.
Regarding `COCC(=O)N1CCC(c2cccc(Cc3ccc(F)cc3)n2)CC1`, the Percent Effect in assay [1] was 1.18%; in assay [2], -10.6%.
Take `Cc1cnn(CC2CCCCN2Cc2nnc(C3CC3)n2C)c1` (configuration not stated): the Percent Effect in assay [1] was -3.3%; in assay [2] it was 1.19%.
On to `COc1ccccc1C(=O)N1Cc2cc(C)ccc2OCC1CN(C)C` (configuration not stated), for which the Percent Effect in assay [1] was 1.89%; in assay [2], -7.43%.
As to `CCN1CC2(CC1=O)CN(C(=O)c1ccco1)CCN(C(=O)N(C)C)C2` (configuration not stated), the Percent Effect in assay [1] was 0.684%; in assay [2], -12.4%.
The like results for `COCCC(=O)N1CCC2(COCc3cnc(-c4ccccc4)nc32)C1` (configuration not stated) were, in that order, -4.87% and -3.09%.
As for `CCNc1cc2c(nn1)CCN(C(=O)c1ccc(CNC(C)=O)o1)C2`, the Percent Effect in assay [1] was 5.42%; in assay [2] it was -44.4%.
For `CC(C)c1cc(NC(=O)CN2CCCC2Cn2cccn2)on1` (configuration not stated), the Percent Effect in assay [1] was -1.29%; in assay [2] it was 29.8%.
The corresponding values for `COc1cccc(S(=O)(=O)N2CCC(O)(CN(C)C)C2)c1` (configuration not stated) are -0.221% and 11.2%.
The like results for `COCC1CN(C(=O)c2cccn2C)Cc2ncnn2C1` (configuration not stated) were, in that order, 12.6% and -34.6%.
`COCCC(=O)N1CC2(CCN(Cc3ccoc3)C2)C1`: the figures for the Percent Effect in assay [1] and in assay [2] were 5.6% and -19.5%, respectively.
`CC(C)c1nc2n(n1)CC(NCc1nnc(-c3ccco3)o1)CC2` (configuration not stated): the Percent Effect in assay [1] was -3.46%; in assay [2], 11.7%.
In the case of `O=C(NCCNc1ncccn1)C1CC(=O)N(CC(F)(F)F)C1` (configuration not stated), the Percent Effect was -6.31% in assay [1] and 20.8% in assay [2].
Take `CC(C)(C)c1cn2nc(N3CCOC(Cn4cncn4)C3)sc2n1` (configuration not stated): the Percent Effect in assay [1] was -2.01%; in assay [2], -8.88%.
In the case of `CCc1nc(CNCC2CCCN2c2cc(NC)ncn2)cs1` (configuration not stated), the values for the Percent Effect in assay [1] and in assay [2] were -0.456% and -5.66%, respectively.
In the case of `CC(C)OCCCNC(=O)c1ccc(-c2ccco2)[nH]c1=O`, the Percent Effect in assay [1] is -5.99%; in assay [2], 19%.
As to `CS(=O)(=O)N1CCCCCC1C1CCN(c2ncccc2C#N)CC1` (configuration not stated), the Percent Effect is -0.456% in assay [1] and 27.9% in assay [2].
For the compound `O=C(CC1CC1)N1CCC2(CC1)CN(c1ncccn1)CCO2`, the Percent Effect in assay [1] is -1.87%; in assay [2] it was 5.46%.
On to `c1ccc(C[C@H]2[C@H](N3CCOCC3)CCN2Cc2cccnc2)cc1`, for which the Percent Effect in assay [1] was 2.33%; in assay [2], -7.76%.
